# Test results reported in paper PMC7862700, “An all-to-all approach to the identification of sequence-specific readers for epigenetic DNA modifications on cytosine”.
# How the values were obtained:
# Assay in all cases: DAPPL (digital affinity profiling via proximity ligation, sequencing); 10 mM Tris-HCl pH 7.5, 50 mM NaCl, 1 mM DTT, 4% glycerol, room temperature, 30 min; GST-TFs on glutathione beads, 16-mer random dsDNA library, 0.1% formaldehyde crosslink after washing; high values mean tight binding
# [1] = target: T1, FEV (Homo sapiens, UniProt Q99581 1-238); conditions: protein: recombinant; tags: N-terminal GST; dsDNA, one strand shown
# T1 sequence: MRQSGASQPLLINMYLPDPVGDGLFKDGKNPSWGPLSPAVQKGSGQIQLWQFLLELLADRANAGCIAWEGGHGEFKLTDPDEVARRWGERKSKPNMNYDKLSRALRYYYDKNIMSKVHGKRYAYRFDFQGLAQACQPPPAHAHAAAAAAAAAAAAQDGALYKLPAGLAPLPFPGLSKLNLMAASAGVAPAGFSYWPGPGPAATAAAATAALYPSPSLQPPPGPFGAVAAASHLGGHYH
# Outline: (§1)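 Each value of binding signal is a hexamer's read frequency for a factor divided by the same hexamer's frequency in the tag-only sample. Barcoded, bead-captured GST fusions of human transcription factors made in yeast were pooled with that sample and incubated with 200 nmole of a random double-stranded 16-mer DNA library in Tris/NaCl/DTT/glycerol buffer at room temperature for 30 min. Washing, 0.1% formaldehyde crosslinking, proximity ligation, PCR and Illumina NextSeq500 sequencing followed.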
# [2] = target: ETV5 (Homo sapiens, UniProt P41161 1-510); conditions: protein: recombinant; tags: N-terminal GST; dsDNA, one strand shown
# Outline: as §1
# [3] = target: HSF1 (Homo sapiens, UniProt Q00613 1-529); conditions: protein: recombinant; tags: N-terminal GST; chain copies: 3; dsDNA, one strand shown
# Outline: as §1
# [4] = target: T2, SPIC (Homo sapiens, UniProt Q8N5J4 1-248); conditions: protein: recombinant; tags: N-terminal GST; dsDNA, one strand shown
# T2 sequence: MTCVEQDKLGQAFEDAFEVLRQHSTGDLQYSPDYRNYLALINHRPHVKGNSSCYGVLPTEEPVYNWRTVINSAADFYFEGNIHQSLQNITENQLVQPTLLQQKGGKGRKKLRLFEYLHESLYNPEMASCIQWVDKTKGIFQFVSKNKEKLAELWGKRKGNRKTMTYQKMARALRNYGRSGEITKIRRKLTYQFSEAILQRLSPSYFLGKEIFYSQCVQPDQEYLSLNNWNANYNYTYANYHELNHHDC
# Outline: as §1
# [5] = target: ELF4 (Homo sapiens, UniProt Q99607 1-663); conditions: protein: recombinant; tags: N-terminal GST; dsDNA, one strand shown
# Outline: as §1
# [6] = target: T3, ELK4 (Homo sapiens, UniProt P28324-2 1-405); conditions: protein: recombinant; tags: N-terminal GST; dsDNA, one strand shown
# T3 sequence: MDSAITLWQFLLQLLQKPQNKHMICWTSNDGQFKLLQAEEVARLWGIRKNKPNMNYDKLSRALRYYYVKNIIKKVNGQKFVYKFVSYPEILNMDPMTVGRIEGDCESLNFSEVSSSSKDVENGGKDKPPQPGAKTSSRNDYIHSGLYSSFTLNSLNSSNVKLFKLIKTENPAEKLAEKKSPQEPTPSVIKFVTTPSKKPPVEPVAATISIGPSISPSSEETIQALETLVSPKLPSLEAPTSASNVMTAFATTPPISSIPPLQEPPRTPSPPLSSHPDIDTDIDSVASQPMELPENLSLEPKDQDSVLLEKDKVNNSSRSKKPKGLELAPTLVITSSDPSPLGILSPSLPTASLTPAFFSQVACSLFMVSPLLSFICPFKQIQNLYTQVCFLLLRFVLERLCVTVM
# Outline: as §1
# [7] = target: T4, ETV2 (Homo sapiens, UniProt O00321 1-342); conditions: protein: recombinant; tags: N-terminal GST; dsDNA, one strand shown
# T4 sequence: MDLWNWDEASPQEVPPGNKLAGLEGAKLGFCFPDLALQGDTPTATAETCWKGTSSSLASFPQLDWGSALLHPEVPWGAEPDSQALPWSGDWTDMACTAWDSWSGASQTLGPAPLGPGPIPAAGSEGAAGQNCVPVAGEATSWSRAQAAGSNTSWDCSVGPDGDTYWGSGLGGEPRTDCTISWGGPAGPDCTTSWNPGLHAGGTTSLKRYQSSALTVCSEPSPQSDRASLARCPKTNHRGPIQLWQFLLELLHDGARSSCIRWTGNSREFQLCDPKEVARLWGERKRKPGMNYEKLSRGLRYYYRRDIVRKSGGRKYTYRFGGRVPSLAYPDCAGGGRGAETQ
# Outline: as §1
# [8] = target: T5, ELF3 (Homo sapiens, UniProt P78545 1-371); conditions: protein: recombinant; tags: N-terminal GST; dsDNA, one strand shown
# T5 sequence: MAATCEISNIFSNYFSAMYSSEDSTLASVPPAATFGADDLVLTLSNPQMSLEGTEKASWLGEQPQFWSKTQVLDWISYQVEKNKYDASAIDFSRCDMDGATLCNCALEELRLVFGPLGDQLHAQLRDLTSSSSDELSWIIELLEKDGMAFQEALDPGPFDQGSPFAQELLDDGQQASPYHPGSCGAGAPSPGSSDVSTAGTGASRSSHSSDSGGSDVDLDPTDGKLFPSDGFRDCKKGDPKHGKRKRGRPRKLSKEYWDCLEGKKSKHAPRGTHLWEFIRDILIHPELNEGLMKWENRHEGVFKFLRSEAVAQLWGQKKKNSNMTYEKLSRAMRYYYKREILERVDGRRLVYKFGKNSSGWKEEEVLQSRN
# Outline: as §1
# [9] = target: CRX (Homo sapiens, UniProt O43186 1-299); conditions: protein: recombinant; tags: N-terminal GST; dsDNA, one strand shown
# Outline: as §1
# [10] = target: ETV1 (Homo sapiens, UniProt P50549 1-477); conditions: protein: recombinant; tags: N-terminal GST; dsDNA, one strand shown
# Outline: as §1
# [11] = target: T6, ERF (Homo sapiens, UniProt P50548 1-548); conditions: protein: recombinant; tags: N-terminal GST; dsDNA, one strand shown
# T6 sequence: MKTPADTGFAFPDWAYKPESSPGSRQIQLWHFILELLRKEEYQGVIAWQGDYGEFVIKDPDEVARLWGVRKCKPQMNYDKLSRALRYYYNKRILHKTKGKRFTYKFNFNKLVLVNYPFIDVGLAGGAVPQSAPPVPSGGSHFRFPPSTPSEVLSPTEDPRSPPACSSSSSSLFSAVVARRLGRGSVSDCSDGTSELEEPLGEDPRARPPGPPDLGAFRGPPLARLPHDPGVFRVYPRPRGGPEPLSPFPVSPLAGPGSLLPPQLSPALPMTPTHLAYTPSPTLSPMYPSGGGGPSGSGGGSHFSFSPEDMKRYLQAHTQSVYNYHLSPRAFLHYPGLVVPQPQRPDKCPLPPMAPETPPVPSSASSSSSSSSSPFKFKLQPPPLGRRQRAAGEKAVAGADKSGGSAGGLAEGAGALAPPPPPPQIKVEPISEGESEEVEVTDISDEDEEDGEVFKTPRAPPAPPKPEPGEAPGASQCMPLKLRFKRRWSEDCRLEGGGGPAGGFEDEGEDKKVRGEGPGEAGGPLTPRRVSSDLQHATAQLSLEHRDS
# Outline: as §1
# [12] = target: T7, ETV3L (Homo sapiens, UniProt Q6ZN32 1-361); conditions: protein: recombinant; tags: N-terminal GST; dsDNA, one strand shown
# T7 sequence: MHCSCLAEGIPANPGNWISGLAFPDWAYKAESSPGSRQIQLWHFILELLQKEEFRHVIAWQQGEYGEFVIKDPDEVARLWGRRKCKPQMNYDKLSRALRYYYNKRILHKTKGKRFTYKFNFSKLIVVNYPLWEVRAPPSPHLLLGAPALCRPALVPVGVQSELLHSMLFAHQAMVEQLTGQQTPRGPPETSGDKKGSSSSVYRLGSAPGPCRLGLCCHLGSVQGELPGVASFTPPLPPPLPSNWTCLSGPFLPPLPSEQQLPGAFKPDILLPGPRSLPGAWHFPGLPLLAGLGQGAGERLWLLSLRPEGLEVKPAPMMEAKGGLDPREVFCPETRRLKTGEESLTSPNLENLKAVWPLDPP
# Outline: as §1
# [13] = target: T8, ETS2 (Homo sapiens, UniProt P15036 1-469); conditions: protein: recombinant; tags: N-terminal GST; dsDNA, one strand shown
# T8 sequence: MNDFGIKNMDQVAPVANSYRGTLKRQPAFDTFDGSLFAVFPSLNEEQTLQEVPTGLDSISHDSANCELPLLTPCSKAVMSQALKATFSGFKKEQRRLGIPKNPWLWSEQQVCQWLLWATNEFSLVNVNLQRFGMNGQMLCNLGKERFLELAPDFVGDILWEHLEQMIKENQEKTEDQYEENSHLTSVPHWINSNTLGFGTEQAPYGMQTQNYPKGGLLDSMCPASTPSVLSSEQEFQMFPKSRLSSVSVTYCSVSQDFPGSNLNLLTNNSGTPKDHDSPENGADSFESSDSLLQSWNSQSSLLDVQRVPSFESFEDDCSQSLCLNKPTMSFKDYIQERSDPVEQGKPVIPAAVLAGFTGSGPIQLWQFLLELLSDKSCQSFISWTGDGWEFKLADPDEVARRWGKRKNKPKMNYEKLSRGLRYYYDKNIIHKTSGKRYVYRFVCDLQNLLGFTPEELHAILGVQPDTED
# Outline: as §1
# [14] = target: T9, SPDEF (Homo sapiens, UniProt O95238 1-335); conditions: protein: recombinant; tags: N-terminal GST; dsDNA, one strand shown
# T9 sequence: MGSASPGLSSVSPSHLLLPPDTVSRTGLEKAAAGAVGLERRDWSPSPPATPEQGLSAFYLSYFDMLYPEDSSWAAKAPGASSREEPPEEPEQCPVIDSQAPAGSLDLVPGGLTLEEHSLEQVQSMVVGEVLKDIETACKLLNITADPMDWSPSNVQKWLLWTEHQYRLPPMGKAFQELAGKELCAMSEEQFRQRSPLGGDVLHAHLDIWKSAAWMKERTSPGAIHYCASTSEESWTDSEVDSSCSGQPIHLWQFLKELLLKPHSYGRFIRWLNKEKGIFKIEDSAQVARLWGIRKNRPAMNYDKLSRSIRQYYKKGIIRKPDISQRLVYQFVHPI
# Outline: as §1
# [15] = target: T10, ETV7 (Homo sapiens, UniProt Q9Y603 1-341); conditions: protein: recombinant; tags: N-terminal GST; dsDNA, one strand shown
# T10 sequence: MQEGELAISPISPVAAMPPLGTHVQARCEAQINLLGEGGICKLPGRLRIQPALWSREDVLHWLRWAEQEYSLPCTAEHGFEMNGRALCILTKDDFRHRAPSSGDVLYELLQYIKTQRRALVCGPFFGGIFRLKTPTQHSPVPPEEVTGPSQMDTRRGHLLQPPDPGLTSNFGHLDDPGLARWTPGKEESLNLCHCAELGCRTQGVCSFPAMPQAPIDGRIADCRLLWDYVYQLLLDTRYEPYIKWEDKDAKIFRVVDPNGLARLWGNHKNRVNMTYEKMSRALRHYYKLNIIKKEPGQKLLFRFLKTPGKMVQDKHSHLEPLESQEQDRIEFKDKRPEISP
# Outline: as §1
# [16] = target: T11, ELF5 (Homo sapiens, UniProt Q9UKW6-2 1-255); conditions: protein: recombinant; tags: N-terminal GST; dsDNA, one strand shown
# T11 sequence: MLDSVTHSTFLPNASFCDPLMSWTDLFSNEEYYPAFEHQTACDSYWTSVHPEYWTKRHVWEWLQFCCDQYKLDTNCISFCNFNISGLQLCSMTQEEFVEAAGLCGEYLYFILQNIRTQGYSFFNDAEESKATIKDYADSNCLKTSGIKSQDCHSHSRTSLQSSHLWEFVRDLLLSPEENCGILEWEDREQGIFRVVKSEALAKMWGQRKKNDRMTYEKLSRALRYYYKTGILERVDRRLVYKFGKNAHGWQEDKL
# Outline: as §1
# [17] = target: T12, ETV3 (Homo sapiens, UniProt P41162-2 1-143); conditions: protein: recombinant; tags: N-terminal GST; dsDNA, one strand shown
# T12 sequence: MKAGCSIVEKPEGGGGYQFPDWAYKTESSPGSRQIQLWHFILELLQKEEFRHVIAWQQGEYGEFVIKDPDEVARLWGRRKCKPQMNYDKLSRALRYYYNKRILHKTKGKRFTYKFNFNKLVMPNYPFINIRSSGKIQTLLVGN
# Outline: as §1
# [18] = target: ETV6 (Homo sapiens, UniProt P41212 1-452); conditions: protein: recombinant; tags: N-terminal GST; dsDNA, one strand shown
# Outline: as §1
# Chain of CRX (O43186 whole entry): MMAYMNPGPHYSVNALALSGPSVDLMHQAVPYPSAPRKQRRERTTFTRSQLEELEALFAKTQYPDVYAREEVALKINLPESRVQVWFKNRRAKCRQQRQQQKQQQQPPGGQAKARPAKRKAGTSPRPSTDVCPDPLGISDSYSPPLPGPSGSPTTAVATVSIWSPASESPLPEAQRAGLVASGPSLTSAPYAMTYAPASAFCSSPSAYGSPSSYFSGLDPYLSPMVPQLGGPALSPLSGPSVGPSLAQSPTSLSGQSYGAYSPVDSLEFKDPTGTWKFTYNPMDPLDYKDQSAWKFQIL
# Chain of ELF4 (Q99607 whole entry): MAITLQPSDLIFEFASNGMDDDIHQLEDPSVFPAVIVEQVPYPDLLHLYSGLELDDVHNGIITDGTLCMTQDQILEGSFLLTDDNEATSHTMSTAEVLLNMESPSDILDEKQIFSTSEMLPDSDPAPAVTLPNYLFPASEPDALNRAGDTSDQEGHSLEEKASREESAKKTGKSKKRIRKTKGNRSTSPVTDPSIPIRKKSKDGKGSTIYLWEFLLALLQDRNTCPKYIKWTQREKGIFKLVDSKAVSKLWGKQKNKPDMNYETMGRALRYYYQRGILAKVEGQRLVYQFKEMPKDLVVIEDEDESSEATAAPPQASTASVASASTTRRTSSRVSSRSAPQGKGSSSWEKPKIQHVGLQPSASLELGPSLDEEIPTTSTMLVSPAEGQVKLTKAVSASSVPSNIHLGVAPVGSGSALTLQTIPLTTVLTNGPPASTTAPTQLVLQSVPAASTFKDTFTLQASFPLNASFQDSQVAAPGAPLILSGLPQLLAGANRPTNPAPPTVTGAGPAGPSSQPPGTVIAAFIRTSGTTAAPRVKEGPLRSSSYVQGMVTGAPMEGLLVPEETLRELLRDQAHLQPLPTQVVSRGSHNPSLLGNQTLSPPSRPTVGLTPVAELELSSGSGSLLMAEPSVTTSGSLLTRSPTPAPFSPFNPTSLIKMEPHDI
# Chain of ETV1 (P50549 whole entry): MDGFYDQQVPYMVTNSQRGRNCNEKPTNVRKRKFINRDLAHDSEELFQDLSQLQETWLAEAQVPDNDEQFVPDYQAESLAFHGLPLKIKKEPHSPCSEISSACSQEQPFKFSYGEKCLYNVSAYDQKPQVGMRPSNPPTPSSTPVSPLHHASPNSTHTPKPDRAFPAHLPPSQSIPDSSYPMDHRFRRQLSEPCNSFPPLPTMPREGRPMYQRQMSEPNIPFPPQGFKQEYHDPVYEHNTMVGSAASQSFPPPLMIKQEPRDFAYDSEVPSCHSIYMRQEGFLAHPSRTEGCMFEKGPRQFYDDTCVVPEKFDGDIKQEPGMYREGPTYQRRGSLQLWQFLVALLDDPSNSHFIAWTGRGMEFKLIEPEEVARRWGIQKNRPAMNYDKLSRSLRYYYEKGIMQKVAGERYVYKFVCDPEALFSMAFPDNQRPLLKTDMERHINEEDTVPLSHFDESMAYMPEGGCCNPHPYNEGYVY
# Chain of ETV6 (P41212 whole entry): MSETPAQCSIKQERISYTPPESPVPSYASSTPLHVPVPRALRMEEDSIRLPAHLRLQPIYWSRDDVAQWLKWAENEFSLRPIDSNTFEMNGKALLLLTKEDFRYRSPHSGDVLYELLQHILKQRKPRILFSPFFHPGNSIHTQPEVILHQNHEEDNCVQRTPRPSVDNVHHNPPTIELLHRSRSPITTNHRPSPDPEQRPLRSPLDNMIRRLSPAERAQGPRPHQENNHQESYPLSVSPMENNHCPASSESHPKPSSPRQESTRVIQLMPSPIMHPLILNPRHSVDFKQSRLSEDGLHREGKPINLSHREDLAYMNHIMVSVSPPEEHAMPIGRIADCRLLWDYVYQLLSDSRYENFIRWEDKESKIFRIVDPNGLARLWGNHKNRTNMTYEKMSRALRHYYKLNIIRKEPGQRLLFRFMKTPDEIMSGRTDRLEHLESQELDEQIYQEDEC
# Chain of ETV5 (P41161 whole entry): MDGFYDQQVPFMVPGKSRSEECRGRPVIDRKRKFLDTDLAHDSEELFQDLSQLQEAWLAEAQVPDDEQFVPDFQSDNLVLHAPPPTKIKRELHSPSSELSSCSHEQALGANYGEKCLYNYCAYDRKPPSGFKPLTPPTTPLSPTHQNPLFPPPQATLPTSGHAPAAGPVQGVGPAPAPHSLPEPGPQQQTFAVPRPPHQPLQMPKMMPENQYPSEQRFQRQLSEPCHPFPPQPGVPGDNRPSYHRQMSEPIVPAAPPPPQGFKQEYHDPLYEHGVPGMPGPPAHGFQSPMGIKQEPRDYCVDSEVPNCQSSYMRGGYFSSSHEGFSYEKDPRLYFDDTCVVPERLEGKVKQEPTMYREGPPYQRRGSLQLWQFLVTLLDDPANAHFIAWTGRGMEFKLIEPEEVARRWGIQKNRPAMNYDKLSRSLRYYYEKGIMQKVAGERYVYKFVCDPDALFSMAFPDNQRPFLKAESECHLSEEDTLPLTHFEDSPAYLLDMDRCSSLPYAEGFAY
# Chain of HSF1 (Q00613 whole entry): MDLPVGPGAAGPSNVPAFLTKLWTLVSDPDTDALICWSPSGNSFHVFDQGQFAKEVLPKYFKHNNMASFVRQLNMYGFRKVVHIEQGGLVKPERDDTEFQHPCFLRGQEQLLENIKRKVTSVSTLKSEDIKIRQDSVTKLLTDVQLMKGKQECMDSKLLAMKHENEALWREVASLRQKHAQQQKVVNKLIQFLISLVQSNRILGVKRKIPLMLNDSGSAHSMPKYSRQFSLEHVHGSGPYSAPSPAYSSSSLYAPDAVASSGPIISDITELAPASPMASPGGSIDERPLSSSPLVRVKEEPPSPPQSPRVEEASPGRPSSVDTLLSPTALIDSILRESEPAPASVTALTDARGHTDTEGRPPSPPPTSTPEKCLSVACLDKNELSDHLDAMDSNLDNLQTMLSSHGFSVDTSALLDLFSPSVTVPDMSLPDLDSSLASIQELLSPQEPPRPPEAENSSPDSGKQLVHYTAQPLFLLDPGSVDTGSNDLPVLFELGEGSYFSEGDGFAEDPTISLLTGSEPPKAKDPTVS
sequence,measurement,setting,value
CCGTCT,binding signal,[1],"1.3 fold enrichment (6-mer frequency, TF over GST control)"
same,binding signal,[2],"1.36 fold enrichment (6-mer frequency, TF over GST control)"
same,binding signal,[3],"1.29 fold enrichment (6-mer frequency, TF over GST control)"
same,binding signal,[4],"1.45 fold enrichment (6-mer frequency, TF over GST control)"
same,binding signal,[5],"1.37 fold enrichment (6-mer frequency, TF over GST control)"
same,binding signal,[6],"1.4 fold enrichment (6-mer frequency, TF over GST control)"
same,binding signal,[7],"1.32 fold enrichment (6-mer frequency, TF over GST control)"
same,binding signal,[8],"1.25 fold enrichment (6-mer frequency, TF over GST control)"
same,binding signal,[9],"1.26 fold enrichment (6-mer frequency, TF over GST control)"
same,binding signal,[10],"1.38 fold enrichment (6-mer frequency, TF over GST control)"
same,binding signal,[11],"1.28 fold enrichment (6-mer frequency, TF over GST control)"
same,binding signal,[12],"1.4 fold enrichment (6-mer frequency, TF over GST control)"
same,binding signal,[13],"1.29 fold enrichment (6-mer frequency, TF over GST control)"
same,binding signal,[14],"1.42 fold enrichment (6-mer frequency, TF over GST control)"
same,binding signal,[15],"1.26 fold enrichment (6-mer frequency, TF over GST control)"
same,binding signal,[16],"1.39 fold enrichment (6-mer frequency, TF over GST control)"
same,binding signal,[17],"1.36 fold enrichment (6-mer frequency, TF over GST control)"
same,binding signal,[18],"1.39 fold enrichment (6-mer frequency, TF over GST control)"
